Holding throughout (test): NCI-60 one-dose screen, 48 h (100 = growth as untreated, 0 = no growth, -100 = all killed)
What all share (conditions): 10 µM unless noted

Assay [1] deals with DU-145 prostate.
For assay [2], the system named is MALME-3M melanoma.
The subject of assay [3] is MDA-MB-231 breast.
Assay [4] has as its system RXF 393 renal.
Assay [5] deals with SF-295 CNS.
The test system of assay [6] is SF-539 CNS.
Assay [7] has as its system UACC-257 melanoma.
Assay [8] has as its system M14 melanoma.
In assay [9] the test system is HCT-15 colon.
In assay [10] the test system is HT29 colon.
The test system of assay [11] is SNB-75 CNS.
Assay [12] relates to SNB-19 CNS.
The test system of assay [13] is U251 CNS.
Assay [14] has as its system PC-3 prostate.
The test system of assay [15] is SK-MEL-5 melanoma.
Assay [16] has as its system UACC-62 melanoma.
In assay [17] the test system is LOX IMVI melanoma.
The subject of assay [18] is SK-MEL-28 melanoma.
The test system of assay [19] is SF-268 CNS.
Assay [20] deals with K-562 leukemia.

Compounds without any hit were thinned out: in the full panel of roughly 83,000, 20% have a hit.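 Interpretation: 100, growth as untreated; towards 0, rising growth inhibition; 0, no net growth; 0 to -100, cell death. Compounds scoring below 10 were considered active.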 Values without a mark were called inactive. Active and inactive are the calls of the source.

Turning to `SCc1ccc(CS)cc1`, the growth was 116% in assay [1]; 106% in assay [2]; 123% in [3]; 112% in assay [4]; 109% in assay [5]; 104% in assay [6]. Also, the growth in [7] was 114%; in assay [8] it was 106%; in assay [9], 105%; in [10] it was 120%; in [11], 109%; in [12] it was 115%. The growth was 101% in assay [13]; 98.1% in assay [14]; 95.7% in assay [15]; 105% in [16]; 96.2% in assay [17]; 112% in assay [18].

With `CCCCCNCCCCCNc1cc(OC)cc2cccnc12`, the growth was 104% in assay [1]; 60.2% in assay [2]; 88.8% in [3]; 68.3% in [4]; 95.6% in assay [19]; 87.8% in assay [6]. Besides, the growth in [7] is 101%; in [8], 87.3%; in [9], 88.6%; in assay [10] it was 64.2%; in [12], 94.1%; in assay [13] it was 79.8%. In addition, the growth was 69.6% in assay [14]; 31.1% in assay [15]; 75.3% in assay [16]; 95.5% in assay [17]; 91.9% in assay [18].

On to `COc1cc2c(cc1OCCCOc1cc3c(cc1OC)C(=O)N1CCC[C@H]1C=N3)C=CC(C)(C)O2`, for which the growth in [20] is 71.2%; in [2] it was 152%; in assay [3], 88.6%; in assay [4] it was 94.8%; in assay [19] it was 91.2%; in [5], 123%. The growth was 126% in [6]; 83.9% in assay [7]; 111% in assay [8]; 89.9% in [9]; 99.7% in assay [10]; 93.8% in assay [11]. The growth in assay [12] is 85.9%; in assay [13], 66.6%; in assay [14] it was 78.9%; in [15] it was 66.4%; in [16], 81%; in assay [17], 69.6%. For the same molecule, in assay [18], the growth was 33.2%.

For the molecule `O=C1C=CC(=O)N1c1cccc(N2C(=O)C=CC2=O)c1`, the growth was 104% in [20]; -36.4% (active) in assay [2]; 107% in assay [3]; -2.87% (active) in assay [4]; 108% in assay [19]; 102% in [5]. Moreover, the growth was 104% in assay [6]; 96.8% in assay [7]; 98.8% in assay [8]; 23.1% in assay [9]; 23.5% in [10]; 96% in assay [11]. Further, the growth in assay [12] was 147%; in assay [13], 111%; in assay [14], 99.9%; in assay [15], 116%; in assay [16], 109%; in assay [17] it was 73.5%. For the same molecule, in [18], the growth was 108%.

Consider `O=C(Nc1ccc(Br)cc1)Nc1ccccc1Cl`, for which the growth was 91.1% in assay [1]; 84.5% in assay [20]; 72.5% in [3]; 83% in assay [4]; 93.8% in assay [19]; 89.3% in assay [6]. For the same molecule, the growth in [7] is 88%; in assay [8], 89.2%; in assay [9], 87.1%; in [10], 95.3%; in assay [11] it was 77.8%; in [12], 117%. Moreover, the growth was 91.9% in [13]; 101% in [15]; 56.5% in assay [16]; 81.3% in assay [17]; 107% in assay [18].

In the case of `CN(C)c1ccc(Nc2c3ccccc3nc3ccccc23)cc1`, the growth was 8.82% (active) in assay [20]; -14% (active) in [2]; 43% in [3]; 21.6% in [4]; 27.7% in assay [19]; -7.58% (active) in assay [5]. For the same molecule, the growth was 17.5% in assay [6]; 18.3% in assay [7]; 18.5% in assay [8]; 6.89% (active) in assay [9]; 8.13% (active) in [10]; 9.38% (active) in [11]. Moreover, the growth was 28.4% in assay [12]; 23% in [13]; 33% in [14]; 9.1% (active) in assay [15]; 14.3% in assay [16]; -7.85% (active) in assay [17]. Moreover, the growth in assay [18] was 26%.

Regarding `COc1ccc2nc(NC(=O)/C(=C/c3cc(OC)c(OC)c(OC)c3)c3ccc(OC)c(OC)c3)sc2c1`, the growth was 106% in assay [1]; 98% in [2]; 68.8% in [3]; 107% in assay [4]; 99.9% in assay [19]; 102% in [6]. Moreover, the growth is 97.2% in [7]; 104% in [8]; 100% in assay [9]; 88.4% in [10]; 94.3% in assay [11]; 102% in assay [12]. For the same molecule, the growth in assay [13] is 94.6%; in [14], 86.8%; in [15] it was 93%; in assay [16], 90.5%; in assay [17] it was 90.4%; in [18], 105%.

Regarding `COc1cc(Cn2c(-c3ccccc3)cc3c2-c2oncc2CC3)cc(OC)c1OC`, the growth is -21.1% (active) in [1]; 11.8% in [20]; 47.1% in assay [3]; 9.54% (active) in [4]; 44.8% in assay [19]; -3.28% (active) in assay [6]. Moreover, the growth is 58.8% in [7]; 21.9% in assay [8]; 27.6% in assay [9]; -17.3% (active) in assay [11]; 44.5% in assay [12]; 24.1% in [13]. Further, the growth was 18.4% in assay [15], 47.5% in [16], 39.4% in [17] and 49.7% in [18].

For `COc1ccc(/C(=C\c2cc(OC)c(OC)c(OC)c2)C(=O)Nc2nc3ccc(Cl)cc3s2)cc1`, the growth in assay [1] was 93%; in assay [2] it was 93.8%; in assay [3], 90.9%; in [4], 109%; in assay [19] it was 71.1%; in [6], 100%. In addition, the growth in [7] was 92.1%; in assay [8] it was 105%; in assay [9], 93.2%; in assay [10], 88.3%; in assay [11] it was 89%; in [12], 105%. Further, the growth was 90.8% in assay [13]; 87.5% in [14]; 87.6% in assay [15]; 77.6% in assay [16]; 92.5% in assay [17]; 107% in assay [18].

These data come from PubChem BioAssay (NCI).
